Measurements taken from PubChem BioAssay AID1986 (Sanford-Burnham Center for Chemical Genomics, 2009).
In all, about 290,000 compounds went through this assay and about 890 (0.31%) were called active. Cut-off read from the data, not from the text of the source: active = inhibition mostly above about 52% (no sharp cut-off); inactive = mostly below about 76%. Many of the other results were omitted from the sample, so actives are more common in it than they were.

Assay: inhibitors of HIV fusion peptide binding, primary screen, biochemical, uHTS, fluorescence dequenching (AID 1986)
Conditions: cell-free peptide binding, 30 min, stronger effect = higher value
[1] = measured here: repeat confirmation average inhibition, at 18.6 µM

Compound | inhibition (at 20 µM) | inhibition [1]
O=C(NCCCc1ccccc1)[C@@H]1Cc2ccccc2CN1 | -0.5% (inactive) | 
O=C(O)c1ccc(-c2nc3ccccc3s2)o1 | 1.8% (inactive) | 
c1ccc(Cn2c[n+](Cc3ccccc3)cn2)cc1 | -1.5% (inactive) | 
O=C(NCc1ccc(OC(F)(F)F)cc1)C1CC(c2cccc(F)c2)=NO1 (stereo not drawn) | 0.2% (inactive) | 
CCOC(=O)c1c(CC(C)C)csc1/N=C/C1=C(O)CCCC1=O | 21.5% (inactive) | 
O=[N+]([O-])c1cc(/C=N\Nc2nc(-c3ccccc3)cs2)ccc1O | 33.1% (inactive) | 
COc1ccc(N=C2NC(=O)/C(=C\c3ccco3)S2)cc1 | 42% (inactive) | 
O=c1c2ccccc2c(/C=N/NS(=O)(=O)c2ccccc2)c(O)n1-c1ccccn1 | 109% (active) | 78.3%
C=CCN1C=CC(=C/C=C(/C#N)C(=O)OCC)C=C1 | -0.9% (inactive) | 
CCN(CC)c1ccc2c(c1)oc(=O)c1c(Cl)cc(=O)oc12 | 106% (active) | 164%
COc1ccc(C(=O)N/N=C/c2sc3ccccc3c2O)cc1 | 34.9% (inactive) | 
N=C1S/C(=C\c2ccco2)C(=O)N1c1nccs1 | 51.1% (active) | 
COc1ccc(CCn2c(=N)c(S(=O)(=O)c3ccc(Cl)cc3)cc3c(=O)n4ccccc4nc32)cc1 | 195% (inactive) | 
COc1ccc(CNc2cc(C)nc3ccc(OC)cc23)cc1 | -0.2% (inactive) | 
COc1ccc(/C=N/Nc2nc3ccccc3s2)cc1O | -3.2% (inactive) | 
C=CCNC(=O)N[C@@H](Cc1ccccc1)C(=O)OC | -0.9% (inactive) | 
COc1ccc2nc(C)cc(NCc3cccc(C(F)(F)F)c3)c2c1 | -0.7% (inactive) | 
COc1ccc(C(C)=O)cc1CSc1nc2cc(C(=O)O)ccc2c(=O)n1Cc1ccccc1 | 62.4% (active) | 
COc1cc(/C=c2\sc3nc(=O)c(-c4ccccc4)nn3c2=O)ccc1OCCC(C)C | 62.3% (inactive) | 39.1%
CCOCCCNc1nc2c(C)cccn2c(=O)c1/C=C1\SC(=S)N(C(C)CC)C1=O (stereo not drawn) | 94.5% (active) | 
COc1ccc(NC(=O)c2ccsc2NC(C)=O)cc1 | -0.1% (inactive) | 
COc1cc(N2CCCC2)c(OC)cc1/C=C(/C#N)c1ccc(Br)cc1 | -0.2% (inactive) | 
c1ccc2sc(NC3=NCN(CC4CCCO4)CN3)nc2c1 (stereo not drawn) | 1.1% (inactive) | 
COC(=O)CCc1nc2cc(Cl)ccc2n(Cc2ccccc2)c1=O | 0% (inactive) | 
CCCCNC(=O)CNC(=S)N(Cc1ccc(C)cc1)Cc1ccco1 | 2.5% (inactive) | 
